# Source: PubChem BioAssay AID624300 (Southern Research Specialized Biocontainment Screening …, 2012)
# In all, about 2,400 compounds went through this assay and about 360 (15%) were called active. Not all results are given here. Measured potencies and affinities stand elsewhere. Unmarked numbers belong to inactive results.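 The calls were made as follows: active = viability falls under 70% at one or more tested concentrations, taken as toxicity; inactive = viability stays over 70% at every dose.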
# Assay: HeLa cell cytotoxicity, dose response, cytotoxicity control for MgcRacGAP inhibitor project (AID 624300);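 also: 100% = median of untreated control wells on the same plate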
# Settings: CellTiter-Glo luminescence, 24 h; series mostly up to 100 µM; viability: at the top concentration
row,Structure (SMILES),viability [%]
1,CCN(CC(=O)NCc1ccc(F)cc1)C(=O)CN1CCN(c2ccc(OC)cc2)CC1,104
2,O=C(CNCC1CCCO1)Nc1ccc(N2CCCCCC2)cc1 (stereo not given),95.6
3,Cc1ccccc1N1C(S)=C(C#N)C(=O)NC1c1cccs1 (stereo not given),98.3
4,Cc1ncc(CO)c(/C=N/Nc2ccc(C(F)(F)F)cn2)c1O,96.6
5,CCOc1cc(/C=N/NC(=O)CCCC(=O)NC2CCCCC2)ccc1O,103
6,COc1cc(/C=C/C(=O)OCC(=O)N2CCN(S(=O)(=O)c3ccc(C)cc3C)CC2)ccc1O,87.1
7,CCN(CC)CCC(=O)N1C/C(=C/c2ccccc2)C(=O)/C(=C\c2ccccc2)C1,87.1
8,CCOc1cc(/C=C2\CN(CC)C/C(=C\c3ccc(O)c(OCC)c3)C2=O)ccc1O,83.4
9,CC(C)c1ccc(CNc2ccc(N3CCOCC3)cc2)cc1,91.4
10,CC1CCN(S(=O)(=O)c2ccc3c(c2)C(Cl)(Cl)C(=O)N3)CC1,94
11,CCOc1cc(/C=C2\CN(C)C/C(=C\c3ccc(O)c(OCC)c3)C2=O)ccc1O,99
12,CCOc1cc(CNc2ccc3[nH]c(=O)[nH]c3c2)ccc1OCC(=O)NC(C)(C)C,103
13,O=C1CSC(=Nc2ccc(O)cc2)N1,119
14,CCN(CC)S(=O)(=O)c1cccc(-c2n[nH]c(=S)n2/N=C/c2ccc(C(=O)OC)cc2)c1,90.5
15,c1cc2c(cc1NC1CCCCCC1)OCO2,109
16,CC(=O)N1CCC(=NNC(=O)c2cc3ccccc3cc2O)CC1,102
17,C/C(=N\Nc1ccc([N+](=O)[O-])cc1)c1ccc(N)cc1,93.4
18,COc1cccc(NC2=C(C#N)C(=O)NC(c3cccc(OC)c3O)S2)c1 (stereo not given),99.7
19,COc1ccc(NCc2cc(=O)[nH]c3ccccc23)cc1,98.2
20,Cn1c(=O)c2ccccc2n2c(=S)[nH]nc12,87.6
21,CC(OC(=O)CCN=C1NS(=O)(=O)c2ccccc21)C(=O)Nc1ccc(N(C)C)cc1 (stereo not given),106
22,CCNC(=S)Nc1cc2oc3ccccc3c2cc1OC,87.5
23,COc1cc2c(cc1NC(=S)Nc1cccc3ccccc13)oc1ccccc12,95.5
24,CC(=O)Nc1ccc(N=Nc2ccc(O)cc2)cc1,111
25,CCN(C=NC1=NN(c2cccc(C(F)(F)F)c2)CC1)CC,94.5

row,Structure (SMILES),viability [%]
1,O=C(Cn1sc2ccccc2c1=O)Nc1ccc(F)cc1,91.6
2,COc1ccc(N2CCN(c3ncccn3)CC2)cc1,103
3,Cc1ccc(-n2sc3ccccc3c2=O)cc1,82.2
4,O=C(Cn1sc2ccccc2c1=O)Nc1ccccc1,94.5
5,S=C(NCc1ccco1)NCc1ccco1,108
6,COc1cc(CN2CCC(C(=O)N3CCCC(C)C3)CC2)cc(Br)c1O (stereo not given),97
7,O=C(NC(=S)Nc1ccc(O)cc1)C1CCCC1,103
8,COc1cc(/C=N/N=C2/SCC(=O)N2c2ccc(O)cc2)ccc1O,115
9,CN(C)c1ccc(NC(=O)CCN2C(=O)c3cccc([N+](=O)[O-])c3C2=O)cc1,102
10,COc1cccc(Nc2ccc(N3CCCCC3)cc2)c1OC,86.7
11,C=CCNC(=S)N1CCN(Cc2ccc3c(c2)OCO3)CC1,98.5
12,CCOc1ccc(C2NC(=O)C(C#N)=C(S)N2c2ccc(C)cc2)cc1OC (stereo not given),98.6
13,COc1ccc(NC(=O)Nc2ccc(N(C)C)cc2)cc1,99.5
14,CN(CCCCCCN(C)Cc1ccccc1O)Cc1ccccc1O,98.8
15,CCCc1c(C)[nH]c2ccc(C(=O)O)cc2c1=S,107
16,Nc1nc(Sc2ccc([N+](=O)[O-])c3nonc23)c2[nH]cnc2n1,48.2
17,CCOC(=O)c1c(/N=C/C2=C(O)CCCC2=O)sc(C)c1C,98.8
18,O=C(O)c1cccc(-n2sc3ccccc3c2=O)c1,88
19,Clc1ccccc1-c1nc(/C=N/N2CCOCC2)c2ccccn12,97.4
20,O=C(CN1CCc2ccccc2C1)Nc1ccccc1C(F)(F)F,97.3
21,O=C(N/N=C/c1ccc(O)cc1)c1csc2c1CCCC2,97.4
22,Oc1ccc(-c2nccs2)cc1,92.6
23,CCN=c1scc(C)n1/N=C/c1cc(Br)c(O)c(OC)c1,90.2
24,Cc1cc(=O)[nH]c2c(N=Nc3ccc(O)cc3)c(N)nn12,99.6
25,CC1(C)CC(=O)C2=C(C1)Nc1ccccc1S2,106

row,Structure (SMILES),viability [%]
1,COc1cccc(/C=N/n2c(-c3n[nH]c4c3CCC4)n[nH]c2=S)c1O,88.5
2,O=C1CCC(C2CCc3cc(O)ccc3C2)C1 (stereo not given),89
3,CCOc1ccccc1CN1CCC(N2CCOCC2)CC1,91.6
4,CC(C)CC(=O)N1CCN(Cc2cccc([N+](=O)[O-])c2)CC1,85.5
5,CCOc1cc(/C=N/NC(=O)CCc2n[nH]c(=O)[nH]c2=O)ccc1O,106
6,S=c1[nH]nc(-c2cccnc2)n1/N=C/c1cccs1,102
7,Oc1ccc(-c2csc(-c3cccnc3)n2)cc1O,95.4
8,COc1cc2cc(-c3ccc(O)cc3O)nc(C)c2cc1OC,82.8
9,COc1ccc(-c2cn[nH]c2-c2ccc(O)cc2O)cc1OC,91.1
10,COc1ccc(C2NC(=O)C(C#N)=C(S)N2c2ccc(C)cc2)cc1OC (stereo not given),104
11,N#CC1(Nc2ccc(-c3ccc(NC4(C#N)CCCC4)cc3)cc2)CCCC1,110
12,Nc1ccc(N2CCCCC2)c(Cl)c1,98
13,Cc1cccc(NC2=C(C#N)C(=O)NC3(CCCC3)S2)c1,98.8
14,CCOc1cc(/C=C2/N=C(C)C(C(=O)OC)=C2O)ccc1O,100
15,COC(=O)C1=C(C)N(CC2CCCO2)C(=O)/C1=C\c1ccc(O)cc1 (stereo not given),102
16,COc1cc(-c2nc3ccccn3c2/N=C/c2cc(OC)c(O)cc2Cl)ccc1O,89.2
17,COc1cc(-c2nc3cnccn3c2Nc2c(C)cccc2C)ccc1O,97.4
18,Cc1ccccc1CN(C)CCc1ccccn1,99.2
19,Cc1nc(S/C(=C\c2ccc(-c3ccc(C(=O)O)c(Cl)c3)o2)C(=O)O)n[nH]1,105
20,O=C1c2ccccc2C(=O)C1c1ccc(O)cc1,97.7
21,Cc1ccc(S(=O)(=O)/N=S(/c2ccccc2)C(C)C)cc1 (stereo not given),88
22,Oc1ccc(N=Nc2ccccc2)cc1,98
23,Cc1ccc(S(=O)(=O)Nc2ccc(N(C)C)cc2)cc1,92.1
24,COc1cc2c(cc1OC)C(c1cc(Br)c(OC)c(OC)c1)CC(=O)N2 (stereo not given),99
25,CN(C)c1ccc(NC(=O)c2cccc(N3C(=O)C4C5C=CC(C5)C4C3=O)c2)cc1 (stereo not given),105
